This is an account of results in PubChem BioAssay (NCI).

Test systems include SR leukemia; RPMI-8226 leukemia; OVCAR-5 ovarian; OVCAR-4 ovarian; SK-OV-3 ovarian; IGROV1 ovarian; OVCAR-3 ovarian; HS 578T breast; NCI/ADR-RES ovarian; OVCAR-8 ovarian.
Common to all, as to experiment: NCI-60 one-dose screen, 48 h (100 = growth as untreated, 0 = no growth, -100 = all killed)
Details in all cases: 10 µM unless noted

The panel holds about 83,000 compounds, 20% with a hit somewhere; the sample as a whole holds those more often.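 Cell lines were cultured in 96-well plates, exposed to a single compound concentration, and assessed for percent growth 48 hours later.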 A number with no mark means an inactive call. Calls of active or inactive are those of the source. Rule for the calls: active = growth percent below 10; inactive = the rest.

As to `COc1cc2c(c(OC)c1OC)-c1ccc(SC)c(=O)cc1[C@@H](NC1OC(CO)C(O)C(O)C1O)CC2` (some centres not stated), the growth in the assay with SR leukemia was -22.4% (active); with RPMI-8226 leukemia it was 19.7%; in the assay with OVCAR-5 ovarian, 28.1%; in the assay with OVCAR-4 ovarian it was 68.3%; with SK-OV-3 ovarian, 1.33% (active); in the assay on IGROV1 ovarian, 14.8%. For the same compound, the growth in the assay on OVCAR-3 ovarian was -15.5% (active); with HS 578T breast it was 28.5%; with NCI/ADR-RES ovarian it was 7.19% (active).
Take `CC(=O)OCC1CCC(COC(C)=O)CC1` (configuration not stated): the growth with SR leukemia was 95.7%; with OVCAR-8 ovarian, 106%; in the assay on OVCAR-5 ovarian, 106%; in the assay with OVCAR-4 ovarian, 111%; with SK-OV-3 ovarian it was 87.9%; in the assay with IGROV1 ovarian it was 105%. The growth with OVCAR-3 ovarian was 102%; with HS 578T breast, 106%; in the assay with NCI/ADR-RES ovarian it was 99.2%.
As for `O=C(OCc1ccccc1)n1nnc2ccccc21`, the growth is 107% in the assay with SR leukemia; 109% with RPMI-8226 leukemia; 105% with OVCAR-8 ovarian; 92.3% in the assay on OVCAR-4 ovarian; 112% in the assay with SK-OV-3 ovarian; 110% in the assay with IGROV1 ovarian. The growth was 106% with OVCAR-3 ovarian, 107% in the assay with HS 578T breast and 111% in the assay with NCI/ADR-RES ovarian.
As for `CCCCCC(=O)OCCC1CCCCC1`, the growth is 88.9% with SR leukemia; 104% in the assay with OVCAR-8 ovarian; 105% in the assay with OVCAR-5 ovarian; 101% in the assay on OVCAR-4 ovarian; 106% in the assay on SK-OV-3 ovarian; 108% in the assay with IGROV1 ovarian. Besides, the growth in the assay with OVCAR-3 ovarian was 95.3%; in the assay with HS 578T breast, 89.7%; in the assay on NCI/ADR-RES ovarian, 103%.
Turning to `CCOC(=O)N[C@H]1CCc2cc(OC)c(OC)c(OC)c2-c2ccc(SC)c(=O)cc21`, the growth with SR leukemia is 3.83% (active); in the assay with OVCAR-8 ovarian it was 20.8%; in the assay on OVCAR-5 ovarian it was 23.3%; in the assay on OVCAR-4 ovarian, 53.4%; in the assay on SK-OV-3 ovarian it was 28.7%; in the assay with IGROV1 ovarian, 21.7%. For the same compound, the growth in the assay with OVCAR-3 ovarian is -9.45% (active); with HS 578T breast it was 9.15% (active).
As for `S=CN1CCCCC1`, the growth in the assay with SR leukemia was 99.5%; in the assay with RPMI-8226 leukemia it was 110%; in the assay with OVCAR-8 ovarian it was 97.5%; in the assay on OVCAR-4 ovarian, 102%; in the assay with SK-OV-3 ovarian, 115%; with IGROV1 ovarian, 109%. Besides, the figures for the growth in the assay with OVCAR-3 ovarian, with HS 578T breast and in the assay with NCI/ADR-RES ovarian were 102%, 112% and 106%, respectively.
Turning to `C1CCc2onc(-c3noc4c3CCCCC4)c2CC1`, the growth in the assay with SR leukemia was 92.4%; in the assay with OVCAR-8 ovarian, 109%; in the assay with OVCAR-5 ovarian it was 103%; in the assay on OVCAR-4 ovarian it was 109%; in the assay with SK-OV-3 ovarian, 106%; in the assay with IGROV1 ovarian, 115%. The growth in the assay with OVCAR-3 ovarian was 127%; in the assay with HS 578T breast, 115%; in the assay with NCI/ADR-RES ovarian, 115%.
Consider `CCCOCc1cn[nH]n1`, for which the growth with SR leukemia is 99.2%; with RPMI-8226 leukemia, 111%; in the assay on OVCAR-8 ovarian, 102%; in the assay with OVCAR-4 ovarian, 110%; with SK-OV-3 ovarian it was 109%; with IGROV1 ovarian, 113%. Also, the growth in the assay on OVCAR-3 ovarian was 108%; in the assay on HS 578T breast it was 114%; with NCI/ADR-RES ovarian it was 106%.
`Clc1cccc(Cl)c1C1CSc2ccccc2N=C1c1ccccc1` (configuration not stated): the growth is -14% (active) in the assay with SR leukemia; -14.8% (active) with RPMI-8226 leukemia; 101% in the assay with OVCAR-5 ovarian; 73% in the assay on OVCAR-4 ovarian; 96.5% in the assay on SK-OV-3 ovarian; 91.8% in the assay with IGROV1 ovarian. The results for the growth in the assay on OVCAR-3 ovarian, in the assay on HS 578T breast and in the assay on NCI/ADR-RES ovarian were 69.6%, 88.1% and 73.3%, respectively.
Regarding `CC(C)Sc1ncnc2nc[nH]c12`, the growth is 122% in the assay on SR leukemia; 118% in the assay with RPMI-8226 leukemia; 107% in the assay on OVCAR-8 ovarian; 101% in the assay with OVCAR-5 ovarian; 120% in the assay on OVCAR-3 ovarian; 139% in the assay on HS 578T breast. Also, in the assay on NCI/ADR-RES ovarian, the growth is 102%.
Consider `C=CC(C)(C)n1cc(C2=C(O)C(=O)C(c3cn(C(C)(C)C=C)c4ccccc34)=C(O)C2=O)c2ccccc21`, for which the growth in the assay with SR leukemia was 71.6%; with RPMI-8226 leukemia it was 104%; in the assay on OVCAR-5 ovarian, 122%; in the assay on OVCAR-4 ovarian it was 92.4%; with SK-OV-3 ovarian, 94.3%; in the assay on IGROV1 ovarian, 99.5%. Also, the values for the growth with OVCAR-3 ovarian and with NCI/ADR-RES ovarian were 107% and 97.5%, respectively.
For `Nc1cc2ccccc2c(O)c1O`, the growth with SR leukemia was 0.498% (active); in the assay with OVCAR-8 ovarian, -69.9% (active); in the assay on OVCAR-5 ovarian, 76.1%; in the assay on OVCAR-4 ovarian, -97.7% (active); with SK-OV-3 ovarian, 79.3%; in the assay with IGROV1 ovarian, 67.3%. The growth in the assay with OVCAR-3 ovarian was -39.9% (active); in the assay with HS 578T breast, 81.7%; in the assay with NCI/ADR-RES ovarian, 55.3%.
`C/C(O)=C(/C=N/C(=S)Nc1ccccc1)C(=O)Nc1ccccc1C`: the growth was 91.7% in the assay with SR leukemia; 96.3% in the assay on OVCAR-8 ovarian; 117% in the assay on OVCAR-5 ovarian; 101% in the assay with SK-OV-3 ovarian; 105% with IGROV1 ovarian; 105% with OVCAR-3 ovarian. The results for the growth in the assay with HS 578T breast and in the assay on NCI/ADR-RES ovarian were 94.8% and 103%, respectively.
Regarding `CC(=O)C1C(=O)C(=O)N(c2cccc([N+](=O)[O-])c2)C1=O` (configuration not stated), the growth in the assay on SR leukemia was 95.6%; with OVCAR-8 ovarian it was 106%; in the assay with OVCAR-5 ovarian, 113%; in the assay on OVCAR-4 ovarian, 103%; with SK-OV-3 ovarian, 102%; in the assay with IGROV1 ovarian it was 109%. For the same compound, the growth in the assay on OVCAR-3 ovarian was 117%; in the assay with HS 578T breast, 93.8%; with NCI/ADR-RES ovarian it was 113%.
Regarding `O=C(c1ccccc1)c1ccc(-c2ccc(O)cc2)cc1`, the growth in the assay on SR leukemia is 177%; in the assay with OVCAR-8 ovarian, 82.8%; in the assay with OVCAR-5 ovarian, 108%; in the assay with SK-OV-3 ovarian, 93.4%; with IGROV1 ovarian, 25.9%; in the assay on OVCAR-3 ovarian it was 85.8%. The growth is 104% in the assay on HS 578T breast and 44.5% in the assay with NCI/ADR-RES ovarian.
Regarding `C=C1CC2(OC1=O)C(=O)N(C)c1ccc(I)cc12` (configuration not stated), the growth in the assay on RPMI-8226 leukemia was -60% (active); in the assay on OVCAR-8 ovarian it was -8.98% (active); in the assay with OVCAR-5 ovarian it was -10.3% (active); in the assay with OVCAR-4 ovarian, -87.6% (active); in the assay on SK-OV-3 ovarian, 67.6%; with IGROV1 ovarian it was -66.9% (active). Also, the values for the growth in the assay on OVCAR-3 ovarian, with HS 578T breast and with NCI/ADR-RES ovarian were -96.9% (active), -5.25% (active) and -66% (active), respectively.
As to `CC(O)C(F)(F)C(F)(F)C(F)(F)F` (configuration not stated), the growth with SR leukemia is 97.6%; in the assay with OVCAR-8 ovarian it was 110%; in the assay on OVCAR-5 ovarian it was 98.7%; with OVCAR-4 ovarian, 103%; in the assay on SK-OV-3 ovarian it was 118%; with IGROV1 ovarian, 114%. Also, the growth in the assay with OVCAR-3 ovarian was 121%; with HS 578T breast, 105%; with NCI/ADR-RES ovarian, 110%.
